Drawing on PMC11006913, this text covers binding signal for 8 sequences.

Positions count from the first letter of the chain named.

Holding throughout (experiment): PBM; 200 nM protein, PBS
Details in all cases: dsDNA, one strand shown

The target in assay [1] is T1, VENTX (Homo sapiens, UniProt O95231 78-163, R121Q).
T1 sequence: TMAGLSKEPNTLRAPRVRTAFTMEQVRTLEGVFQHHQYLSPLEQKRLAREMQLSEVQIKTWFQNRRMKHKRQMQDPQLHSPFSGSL

For assay [2], the target named is T2, VENTX (Homo sapiens, UniProt O95231 78-163).
T2 sequence: T1 sequence with Q44R

Assay [3] deals with T3, VENTX (Homo sapiens, UniProt O95231 78-163, Y115F).
T3 sequence: T1 sequence with Y38F, Q44R

For assay [4], the target named is ALX1 (Homo sapiens, UniProt Q15699 118-204, L144V).
Sequence of ALX1 (Homo sapiens, UniProt Q15699 118-204, L144V) (Q15699 118-204 L144V): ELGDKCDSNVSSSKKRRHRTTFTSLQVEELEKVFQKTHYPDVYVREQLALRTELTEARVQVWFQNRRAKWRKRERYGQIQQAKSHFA
Assay [5] has as its target ALX1 (Homo sapiens, UniProt Q15699 118-204, L144R).
Assay [6] addresses ALX1 (Homo sapiens, UniProt Q15699 118-204).
Assay [7] addresses HOXB6 (Homo sapiens, UniProt P17509 132-218, K202E).
Assay [8] has as its target HOXB6 (Homo sapiens, UniProt P17509 132-218).
Assay [9] has as its target ALX3 (Homo sapiens, UniProt O95076 139-225, N203Q).
In assay [10] the target is ALX3 (Homo sapiens, UniProt O95076 139-225).
Sequence of ALX3 (Homo sapiens, UniProt O95076 139-225) (O95076 139-225): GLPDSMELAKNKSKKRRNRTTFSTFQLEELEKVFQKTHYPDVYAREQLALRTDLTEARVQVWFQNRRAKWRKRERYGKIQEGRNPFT
The target of assay [11] is VAX1 (Homo sapiens, UniProt Q5SQQ9 86-172).
Sequence of VAX1 (Homo sapiens, UniProt Q5SQQ9 86-172) (Q5SQQ9 86-172): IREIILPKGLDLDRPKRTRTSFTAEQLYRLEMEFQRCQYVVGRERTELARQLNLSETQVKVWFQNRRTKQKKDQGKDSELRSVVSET
For assay [12], the target named is ALX3 (Homo sapiens, UniProt O95076 139-225, L168Q).
Sequence of ALX3 (Homo sapiens, UniProt O95076 139-225, L168Q) (O95076 139-225 L168Q): as the sequence (O95076 139-225) above, with L30Q counted along it
For assay [13], the target named is ALX3 (Homo sapiens, UniProt O95076 139-225, L168V).
Sequence of ALX3 (Homo sapiens, UniProt O95076 139-225, L168V) (O95076 139-225 L168V): as the sequence (O95076 139-225) above, with L30V counted along it
Assay [14] has as its target VAX1 (Homo sapiens, UniProt Q5SQQ9 86-172, T142I).
The target of assay [15] is ALX3 (Homo sapiens, UniProt O95076 139-225, N203S).
Sequence of ALX3 (Homo sapiens, UniProt O95076 139-225, N203S) (O95076 139-225 N203S): as the sequence (O95076 139-225) above, with N65S counted along it
The target in assay [16] is VAX1 (Homo sapiens, UniProt Q5SQQ9 86-172, K157R).
Sequence of VAX1 (Homo sapiens, UniProt Q5SQQ9 86-172, K157R) (Q5SQQ9 86-172 K157R): as the sequence (Q5SQQ9 86-172) above, with K72R counted along it
Assay [17] has as its target HOXA2 (Homo sapiens, UniProt O43364 129-215, R185T).
In assay [18] the target is HOXA2 (Homo sapiens, UniProt O43364 129-215, R185K).
Sequence of HOXA2 (Homo sapiens, UniProt O43364 129-215, R185K) (O43364 129-215 R185K): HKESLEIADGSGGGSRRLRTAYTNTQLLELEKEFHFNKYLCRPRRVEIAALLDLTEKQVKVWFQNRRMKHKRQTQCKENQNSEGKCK
Assay [19] addresses HOXA2 (Homo sapiens, UniProt O43364 129-215, Y150S).
In assay [20] the target is HOXA2 (Homo sapiens, UniProt O43364 129-215).
Sequence of HOXA2 (Homo sapiens, UniProt O43364 129-215) (O43364 129-215): as the sequence (O43364 129-215 R185K) above, with K57R counted along it
Assay [21] has as its target HOXD13 (Homo sapiens, UniProt P35453 263-343, T313R).
Assay [22] concerns the target T4, NKX2-6 (Homo sapiens, UniProt A6NCS4 118-204).
T4 sequence: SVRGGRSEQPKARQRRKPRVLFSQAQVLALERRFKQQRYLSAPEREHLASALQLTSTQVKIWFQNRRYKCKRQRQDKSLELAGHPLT

In assay [23] the target is HOXD13 (Homo sapiens, UniProt P35453 263-343).
Sequence of HOXD13 (Homo sapiens, UniProt P35453 263-343) (P35453 263-343): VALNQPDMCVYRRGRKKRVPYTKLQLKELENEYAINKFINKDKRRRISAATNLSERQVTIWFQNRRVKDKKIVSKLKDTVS
Assay [24] deals with HOXD13 (Homo sapiens, UniProt P35453 263-343, T313A).
Sequence of HOXD13 (Homo sapiens, UniProt P35453 263-343, T313A) (P35453 263-343 T313A): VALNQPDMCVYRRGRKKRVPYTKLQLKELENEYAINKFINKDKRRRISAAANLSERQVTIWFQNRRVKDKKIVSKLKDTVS
For assay [25], the target named is T5, NKX2-6 (Homo sapiens, UniProt A6NCS4 118-204, F151L).
T5 sequence: T4 sequence with F34L

Sequence of ALX3 (Homo sapiens, UniProt O95076 139-225, N203Q) (O95076 139-225 N203Q): as the sequence (O95076 139-225) above, with N65Q counted along it
Sequence of VAX1 (Homo sapiens, UniProt Q5SQQ9 86-172, T142I) (Q5SQQ9 86-172 T142I): as the sequence (Q5SQQ9 86-172) above, with T57I counted along it
Sequence of ALX1 (Homo sapiens, UniProt Q15699 118-204, L144R) (Q15699 118-204 L144R): as the sequence (Q15699 118-204 L144V) above, with V27R counted along it
Sequence of ALX1 (Homo sapiens, UniProt Q15699 118-204) (Q15699 118-204): as the sequence (Q15699 118-204 L144V) above, with V27L counted along it
Sequence of HOXD13 (Homo sapiens, UniProt P35453 263-343, T313R) (P35453 263-343 T313R): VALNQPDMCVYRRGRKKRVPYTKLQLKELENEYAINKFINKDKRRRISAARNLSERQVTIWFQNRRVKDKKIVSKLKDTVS
Sequence of HOXA2 (Homo sapiens, UniProt O43364 129-215, Y150S) (O43364 129-215 Y150S): as the sequence (O43364 129-215 R185K) above, with Y22S, K57R counted along it
Sequence of HOXB6 (Homo sapiens, UniProt P17509 132-218, K202E) (P17509 132-218 K202E): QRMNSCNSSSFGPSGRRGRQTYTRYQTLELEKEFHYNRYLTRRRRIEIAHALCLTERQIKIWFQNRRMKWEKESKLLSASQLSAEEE
Sequence of HOXA2 (Homo sapiens, UniProt O43364 129-215, R185T) (O43364 129-215 R185T): as the sequence (O43364 129-215 R185K) above, with K57T counted along it
Sequence of HOXB6 (Homo sapiens, UniProt P17509 132-218) (P17509 132-218): as the sequence (P17509 132-218 K202E) above, with E71K counted along it

As to CGTCCTCC, the binding signal in assay [1] is 8.1 upbm affinity estimate (log intensity, higher = more binding, comparable within an allelic series); in assay [2] it was 8.19 upbm affinity estimate (log intensity, higher = more binding, comparable within an allelic series); in assay [3], 8.16 upbm affinity estimate (log intensity, higher = more binding, comparable within an allelic series); in assay [4], 6.55 upbm affinity estimate (log intensity, higher = more binding, comparable within an allelic series); in assay [5] it was 6.64 upbm affinity estimate (log intensity, higher = more binding, comparable within an allelic series); in assay [6] it was 6.6 upbm affinity estimate (log intensity, higher = more binding, comparable within an allelic series).
CCTGCTGC: the binding signal in assay [1] is 8.37 upbm affinity estimate (log intensity, higher = more binding, comparable within an allelic series); in assay [2] it was 8.45 upbm affinity estimate (log intensity, higher = more binding, comparable within an allelic series); in assay [3], 8.42 upbm affinity estimate (log intensity, higher = more binding, comparable within an allelic series); in assay [7] it was 9.18 upbm affinity estimate (log intensity, higher = more binding, comparable within an allelic series); in assay [8], 9.23 upbm affinity estimate (log intensity, higher = more binding, comparable within an allelic series).
For AGCGTGCC, the binding signal in assay [1] is 8.06 upbm affinity estimate (log intensity, higher = more binding, comparable within an allelic series); in assay [2], 7.96 upbm affinity estimate (log intensity, higher = more binding, comparable within an allelic series); in [3], 8.06 upbm affinity estimate (log intensity, higher = more binding, comparable within an allelic series); in assay [9] it was 7.73 upbm affinity estimate (log intensity, higher = more binding, comparable within an allelic series); in [10], 7.88 upbm affinity estimate (log intensity, higher = more binding, comparable within an allelic series); in assay [11] it was 7.14 upbm affinity estimate (log intensity, higher = more binding, comparable within an allelic series). In addition, the binding signal is 7.81 upbm affinity estimate (log intensity, higher = more binding, comparable within an allelic series) in [12]; 7.81 upbm affinity estimate (log intensity, higher = more binding, comparable within an allelic series) in assay [13]; 7.18 upbm affinity estimate (log intensity, higher = more binding, comparable within an allelic series) in assay [14]; 7.76 upbm affinity estimate (log intensity, higher = more binding, comparable within an allelic series) in [15]; 7.13 upbm affinity estimate (log intensity, higher = more binding, comparable within an allelic series) in assay [16].
CACTAATG: the binding signal in assay [1] was 11.7 upbm affinity estimate (log intensity, higher = more binding, comparable within an allelic series); in assay [2] it was 12.3 upbm affinity estimate (log intensity, higher = more binding, comparable within an allelic series); in [3], 11.6 upbm affinity estimate (log intensity, higher = more binding, comparable within an allelic series); in assay [17] it was 12.1 upbm affinity estimate (log intensity, higher = more binding, comparable within an allelic series); in assay [18], 13.2 upbm affinity estimate (log intensity, higher = more binding, comparable within an allelic series); in assay [19] it was 10.9 upbm affinity estimate (log intensity, higher = more binding, comparable within an allelic series). The binding signal in assay [20] is 12.1 upbm affinity estimate (log intensity, higher = more binding, comparable within an allelic series).
Consider CGGCGTGC, for which the binding signal was 8.01 upbm affinity estimate (log intensity, higher = more binding, comparable within an allelic series) in assay [1]; 7.84 upbm affinity estimate (log intensity, higher = more binding, comparable within an allelic series) in assay [2]; 8.12 upbm affinity estimate (log intensity, higher = more binding, comparable within an allelic series) in assay [3]; 7.7 upbm affinity estimate (log intensity, higher = more binding, comparable within an allelic series) in [9]; 7.74 upbm affinity estimate (log intensity, higher = more binding, comparable within an allelic series) in [10]; 7.08 upbm affinity estimate (log intensity, higher = more binding, comparable within an allelic series) in [11]. Further, the binding signal in assay [12] was 7.73 upbm affinity estimate (log intensity, higher = more binding, comparable within an allelic series); in [13], 7.75 upbm affinity estimate (log intensity, higher = more binding, comparable within an allelic series); in assay [14], 7.28 upbm affinity estimate (log intensity, higher = more binding, comparable within an allelic series); in [15], 7.71 upbm affinity estimate (log intensity, higher = more binding, comparable within an allelic series); in assay [16], 7.16 upbm affinity estimate (log intensity, higher = more binding, comparable within an allelic series).
As for ACCCGTGC, the binding signal in [1] was 8.15 upbm affinity estimate (log intensity, higher = more binding, comparable within an allelic series); in assay [2], 8.32 upbm affinity estimate (log intensity, higher = more binding, comparable within an allelic series); in [3], 8.18 upbm affinity estimate (log intensity, higher = more binding, comparable within an allelic series).
CCGGGACC: the binding signal in assay [1] was 8.02 upbm affinity estimate (log intensity, higher = more binding, comparable within an allelic series); in assay [2] it was 8.2 upbm affinity estimate (log intensity, higher = more binding, comparable within an allelic series); in [3], 7.98 upbm affinity estimate (log intensity, higher = more binding, comparable within an allelic series); in assay [21], 9.46 upbm affinity estimate (log intensity, higher = more binding, comparable within an allelic series); in assay [22], 9.14 upbm affinity estimate (log intensity, higher = more binding, comparable within an allelic series); in [23] it was 9.43 upbm affinity estimate (log intensity, higher = more binding, comparable within an allelic series). Moreover, the binding signal is 9.37 upbm affinity estimate (log intensity, higher = more binding, comparable within an allelic series) in [24] and 9.26 upbm affinity estimate (log intensity, higher = more binding, comparable within an allelic series) in assay [25].
With AGTCTGCC, the binding signal in assay [1] is 8.03 upbm affinity estimate (log intensity, higher = more binding, comparable within an allelic series); in [2], 8.12 upbm affinity estimate (log intensity, higher = more binding, comparable within an allelic series); in [3], 8.07 upbm affinity estimate (log intensity, higher = more binding, comparable within an allelic series); in assay [4], 6.46 upbm affinity estimate (log intensity, higher = more binding, comparable within an allelic series); in assay [5] it was 6.59 upbm affinity estimate (log intensity, higher = more binding, comparable within an allelic series); in [6], 6.61 upbm affinity estimate (log intensity, higher = more binding, comparable within an allelic series).
